KCNQ2 enhance: potentiators of rat KCNQ2 potassium channel; hit rate 0.54% among 310,000; Potassium voltage-gated channel subfamily KQT member 2 (Rattus norvegicus), O88943; B-score at 10 µM; CHO-K1 KCNQ2, FluxOR thallium flux fluorescence; stronger effect = higher value;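 active = fluorescence ratio B-score at least 3 SD of library B-scores, with initial fluorescence B-score within 3 of them, cut at about 5.3 in these data; same plate scores as AID 2156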;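 also: B-score of peak minus minimum over baseline fluorescence ratio after K+ and Tl+ stimulus; positive B-score means potentiation of KCNQ2 with more thallium influx and brighter signal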
Target sequence (O88943 whole entry, looked up): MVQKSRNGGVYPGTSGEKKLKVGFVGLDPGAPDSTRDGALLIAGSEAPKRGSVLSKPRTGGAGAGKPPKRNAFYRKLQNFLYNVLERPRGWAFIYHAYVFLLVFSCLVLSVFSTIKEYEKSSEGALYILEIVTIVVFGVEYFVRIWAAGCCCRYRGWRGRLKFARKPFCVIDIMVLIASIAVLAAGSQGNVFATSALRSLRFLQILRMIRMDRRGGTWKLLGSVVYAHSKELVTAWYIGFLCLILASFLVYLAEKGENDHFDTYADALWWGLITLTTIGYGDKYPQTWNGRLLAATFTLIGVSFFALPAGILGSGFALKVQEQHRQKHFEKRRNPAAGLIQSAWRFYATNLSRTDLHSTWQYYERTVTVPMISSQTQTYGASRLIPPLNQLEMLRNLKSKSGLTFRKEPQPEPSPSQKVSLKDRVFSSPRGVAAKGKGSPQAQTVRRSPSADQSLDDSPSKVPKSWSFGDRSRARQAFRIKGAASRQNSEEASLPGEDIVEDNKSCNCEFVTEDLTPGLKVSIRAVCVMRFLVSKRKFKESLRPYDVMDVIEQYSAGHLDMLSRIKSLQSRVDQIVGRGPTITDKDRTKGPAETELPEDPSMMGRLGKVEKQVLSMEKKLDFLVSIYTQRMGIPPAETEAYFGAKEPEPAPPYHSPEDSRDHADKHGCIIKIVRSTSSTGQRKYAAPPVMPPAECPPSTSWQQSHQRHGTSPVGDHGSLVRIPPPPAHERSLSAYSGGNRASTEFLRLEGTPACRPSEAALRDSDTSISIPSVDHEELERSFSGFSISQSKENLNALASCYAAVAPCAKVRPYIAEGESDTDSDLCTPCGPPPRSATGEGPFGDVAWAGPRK
KCNQ2 inh: rat KCNQ2 potassium channel inhibitors, primary screen, cell-based, CHO-K1, FluxOR thallium flux, B-score; Potassium voltage-gated channel subfamily KQT member 2 (Rattus norvegicus), O88943; hit rate 1.1% among 310,000; AID 2156, 2009; B-score at 10 µM; 20 min; stronger effect = lower value;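 active = fluorescence ratio B-score at most minus 3 library SDs, with starting brightness B-score within 2 library SDs, cut at about -5.5 in these data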
KCNQ2 inh conf: rat KCNQ2 potassium channel inhibitors, confirmation, cell-based, thallium flux. shares compounds with KCNQ2 inh. AID 493025, 2011. hit rate 57% among 1,000. activity change, negative = inhibition, % at 10 µM. KCNQ2-expressing cells, inhibition; stronger effect = lower value;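 also: 0% = vehicle wells and values are ratio percent relative to vehicle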
KCNQ1 spec: human KCNQ1 channel inhibition, counter-screen for KCNQ2 inhibitor project, cell-based, FluxOR thallium flux | shares compounds with KCNQ2 inh | KCNQ1-expressing cells, FluxOR thallium flux fluorescence; stronger effect = lower value | activity change, negative = inhibition, % at 10 µM | hit rate 15% among 1,000;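 active = activity change at least 3 SD of negative controls below their mean in both duplicate wells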;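 also: CHO cells stably transfected with KCNQ1 and depolarized by potassium stimulus; peak minus minimum fluorescence over baseline after thallium addition; 0% = vehicle negative control and -100% = blank without thallium stimulus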
CHO Tl ctr: thallium flux change in parental CHO cells, counter-screen for KCNQ2 inhibitor project | shares compounds with KCNQ2 inh | stronger effect = lower value | activity change, % at 10 µM | hit rate 14% among 1,000;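 also: 0% = vehicle negative controls with stimulus buffer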
KCNQ2 patch conf: rat KCNQ2 channel inhibitors, confirmation, cell-based, automated patch clamp, single concentration. hit rate 49% among 550. shares compounds with KCNQ2 inh. calls only at 10 µM. KCNQ2-expressing cells, automated patch clamp current
Active calls of the source: *; i = inactive; nt = no result shown; + = active, no number. Most compounds without a hit are left out; they make up all but 1.6% or so of the library. Unless noted, no rule for the calls is given here.

SMILES	KCNQ2 enhance	KCNQ2 inh	KCNQ2 inh conf	KCNQ1 spec	CHO Tl ctr	others
O=C(Cc1ccccc1)NCc1ccc2c(c1)OCO2	2.6	i	nt	nt	nt
COc1ccccc1OCC(=O)N(Cc1nc(-c2ccc(Cl)cc2)no1)C(C)C	nt	i	nt	nt	nt
CC1CC(C)(C)NC(=S)N1CCC(=O)NCCc1ccc(Cl)cc1 (stereo not given)	nt	i	nt	nt	nt
Cc1ccc2sc(N(CCCN(C)C)C(=O)c3ccc(Br)s3)nc2c1C	nt	i	nt	nt	nt
Cc1ccccc1NC(=O)C1C2CCCCC21 (stereo not given)	nt	i	nt	nt	nt
Cc1cc(C)cc(NC(=O)c2ccc(Cn3nc(C)c(Cl)c3C)o2)c1	nt	i	nt	nt	nt
COc1ccccc1CNC(=O)C1CCCN(S(=O)(=O)c2ccc3c(c2)C(C)(C)C(=O)N3C)C1 (stereo not given)	nt	i	nt	nt	nt
CN(C)c1nc(C#N)nc(N(C)C)n1	1.9	i	nt	nt	nt
Cc1cc(/C=C(\C#N)C(=O)NCc2ccco2)c(C)n1-c1cccnc1	0.47	i	nt	nt	nt
Cc1ccc(Sc2c(C)nn(C(=O)c3cccc(S(=O)(=O)N4CCOCC4)c3)c2C)cc1	-9	-9*	-33%*	i	i	KCNQ2 patch conf=i
CCOc1ccc(NC(=S)N2CCC(NC(=O)c3ccccc3C)CC2)cc1	1.9	i	nt	nt	nt
CCOC(=O)c1cnc2ccc(C)cc2c1Sc1ccccc1	-7.1	-7.1*	-28%*	i	i	KCNQ2 patch conf=+
N#Cc1nc(COc2ccc(F)cc2)oc1N1CCC(Cc2ccccc2)CC1	-8.9	-8.9*	-42%*	-42%*	-32%*	KCNQ2 patch conf=i
O=C(COc1ccc(Cl)cc1Cl)N(c1ccccn1)C1CCCCC1	-6.9	-6.9*	-35%*	i	i	KCNQ2 patch conf=+
Cc1cccc(-c2nnc(SCc3ccc(C#N)cc3)n2Cc2ccco2)c1	-8.8	-8.8*	-26%*	i	i
CC1CCN(c2nc3ccccc3nc2C(C#N)C(=O)OC2CCCCC2)CC1 (stereo not given)	nt	i	nt	nt	nt
Cc1cc(=O)c(C(=O)O)nn1-c1ccccc1F	0.05	i	nt	nt	nt
COc1ccc(S(=O)(=O)N(C)CC(=O)NCc2ccccn2)cc1	0.11	i	nt	nt	nt
O=S(=O)(c1ccc2nc(N3CCN(c4ccc(F)cc4)CC3)ccc2c1)N1CCCCC1	0.01	i	nt	nt	nt
CC(CCc1ccccc1)NC(=S)NC1CCCCC1 (stereo not given)	nt	i	nt	nt	nt
O=C(NCc1cccs1)c1cc(S(=O)(=O)N2CCOCC2)c(Cl)cc1Cl	0.39	i	nt	nt	nt
O=C1NC(=O)/C(=C\c2ccccc2OCc2ccccc2)S1	0.21	i	nt	nt	nt
CCN(CC)S(=O)(=O)c1ccc(N2CCOCC2)c(NC(=S)NC(=O)c2ccco2)c1	-7.3	-7.3*	-34%*	i	i	KCNQ2 patch conf=+
COc1ccc(/C(C)=N/NC(=O)c2ccccc2OCc2ccccc2)c(OC)c1	nt	i	nt	nt	nt
CSc1ncccc1C(=O)N1CCCC(Nc2ccc(C)c(C)c2)C1 (stereo not given)	1	i	nt	nt	nt
SMILES	KCNQ2 enhance	KCNQ2 inh	KCNQ2 inh conf	KCNQ1 spec	CHO Tl ctr	others
Cc1onc(-c2ccccc2Cl)c1C(=O)NCC(=O)O	0.01	i	nt	nt	nt
CCOCCCn1c(SC(C(=O)Nc2cc(C)ccc2C)c2ccccc2)nnc1-c1ccc(Cl)cc1 (stereo not given)	-9.6	-9.6*	-24%*	i	i	KCNQ2 patch conf=+
O=C(CN1CCCc2ccccc21)NCCc1ccc(Cl)cc1	-11	-11*	-34%*	i	i	KCNQ2 patch conf=+
NC(=O)C1CCN(CCS(=O)(=O)c2ccc(Cl)cc2)CC1	nt	i	nt	nt	nt
Oc1ccc(/C=N/N2CCN(C3c4ccccc4-c4ccccc43)CC2)cc1O	nt	i	nt	nt	nt
CCOC(=O)CCc1c(C)nc2c(c(C)nn2-c2ccc(C)cc2)c1C	0.53	i	nt	nt	nt
Fc1cccc(-c2cc3nc(-c4ccccc4)cc(N4CCC5(CC4)OCCO5)n3n2)c1	nt	i	nt	nt	nt
CCOC(=O)C(NC(=O)c1ccc(Cl)cc1Cl)(Nc1ccc(C)cc1)C(F)(F)F (stereo not given)	-8.5	-8.5*	i	i	i
Oc1oc(-c2ccccc2)nc1C=Nc1cccc2ccccc12	-8.7	-8.7*	i	i	i
CN(CCCC1CCCC1)C(=O)CC1C(=O)NCCN1Cc1ccc(F)cc1 (stereo not given)	0.37	i	nt	nt	nt
CCc1ccc(C2NC(=O)c3ccccc3O2)cc1 (stereo not given)	nt	i	nt	nt	nt
O=C(Nc1ccccc1N1CCCC1)C1CCN(S(=O)(=O)c2cccc(C(F)(F)F)c2)CC1	nt	i	nt	nt	nt
O=[N+]([O-])c1cccc(/C=N\N2CCN(Cc3ccccc3Cl)CC2)c1	-7.3	-7.3*	i	i	i
CC1CCCC(NC(=O)COC(=O)Cc2ccc(Br)cc2)C1C (stereo not given)	0.24	i	nt	nt	nt
COc1ccccc1N1CCN(C(=O)C(Cc2ccccc2)NC(=O)C2CCCCC2)CC1 (stereo not given)	-7.4	-7.4*	-33%*	i	i	KCNQ2 patch conf=+
O=C(O)Cc1coc2ccc3ccccc3c12	0.01	i	nt	nt	nt
N#CCCN1CCN(CCC#N)CC1	nt	i	nt	nt	nt
O=S(=O)(Nc1ccc(Cc2ccncc2)cc1)c1cccs1	0.96	i	nt	nt	nt
O=C(/C=C/c1cn(CC(O)CN2CCCCC2)c2ccccc12)c1cccs1 (stereo not given)	nt	i	nt	nt	nt
CCc1ccc(-c2csc(NC(=O)C3CCCO3)c2C(=O)OC(C)C)cc1 (stereo not given)	-8.3	-8.3*	-29%*	i	i
Cc1cc(N2CCC(C)CC2)n2ncc(-c3ccccc3)c2n1	-8.3	-8.3*	-16%*	i	i	KCNQ2 patch conf=i
O=C(Cc1ccccc1)Nc1cc(Cl)ccc1Sc1ccccc1	nt	i	nt	nt	nt
Cc1cc(C)c(C(=O)NCC(=O)c2ccccc2)c(C)c1	0.72	i	nt	nt	nt
COc1cc(/C=C2/C(=O)NN(c3ccc(C)c(Cl)c3)C2=O)cc([N+](=O)[O-])c1O	nt	i	nt	nt	nt
COc1ccc(-c2cc(C(=O)N(C)Cc3ccc(F)cc3)c3ccccc3n2)cc1OC	-7.5	-7.5*	-53%*	-48%*	-56%*	KCNQ2 patch conf=+
CCOC(=O)c1c(N)sc2c1CCC(C)C2 (stereo not given)	0.04	i	nt	nt	nt
Cc1cccc2cc(C(c3nnnn3C3CCCC3)N3CCOCC3)c(=O)[nH]c12 (stereo not given)	-7.8	-7.8*	-24%*	i	i	KCNQ2 patch conf=+
COc1ccc2sc(NC(=O)c3ccco3)nc2c1	0.45	i	nt	nt	nt
O=C(OCc1nnc(-c2ccccc2)o1)c1ccc(-n2cnnn2)cc1	0.35	i	nt	nt	nt

Bioassay records from PubChem BioAssay.
